SMILES strings stand for the structures. Inconclusive results are not listed. Where a call stands in place of a potency, no number is given. The source made the active and inactive calls. Calls come from the whole dose curve; as a rule, active = well fitted activation curve with a large enough effect in the repeat runs; inconclusive = weak or mixed curves; inactive = flat fitted curve, though single readings scatter.
Potency is the fitted concentration of half-maximal effect.

This experiment in a line: A CellTox Green Cytotoxicity Assay to monitor cytotoxicity in HepG2 cells - 24 hour (AID 1224878). Note: nearly all actives have a fitted effect of over 45% in size. The conditions noted are these: CellTox Green fluorescence; series mostly up to 76.8 µM. The source says:
National Center for Advancing Translational Sciences [NCATS]
NIH Chemical Genomics Center [NCGC]
U.S. Environmental Protection Agency [EPA]
National Institutes of Environmental Health Sciences [NIEHS]
National Toxicology Program [NTP]
Cell-based models are critical for drug discovery. Determining the natural cytotoxic effects resulting from test compounds is an essential research activity. A CellTox Green Cytotoxicity Assay to monitor cytotoxicity in real time of continues cell culture during 40 hours of the compound treatment was used to screen Tox21 10K library compounds in HepG2 cells. CellTox Green Cytotoxicity Assay is a nonlytic, homogeneous, biofluorescent method to measure cytotoxicity in cell culture after experimental manipulation. The assay system uses a proprietary asymmetric cyanine dye that is excluded from viable cells but preferentially stains the dead cell's DNA. […] Viable cells produce no appreciable increases in fluorescence. Therefore, the fluorescence signal produced by the binding interaction with dead cell DNA is proportional to cytotoxicity.
The mixture of HepG2 cell suspension and reagents were dispensed at 600cells/6 ul/well in 1536-well tissue culture treated black solid bottom plates using a Multidrop dispenser. After the assay plates were incubated at a 37 C/5% CO2 incubator for 5 hours, 23 nL of compounds dissolved in DMSO, positive and negative controls was transferred to the assay plate by a pintool work station. The plates were incubated at 37 C for 40 hours. The fluorescence intensity were measured at 0h, 8h, 16h, 24h, 32h and 40h time points using ViewLux plate reader during compound treatment.
On to `CCC(C)(C)c1ccc(CC(C)CN2C[C@@H](C)O[C@@H](C)C2)cc1` (stereo not given in full), for which the Potency was 21.3 µM (active). On the same count and under the same terms, the value for `CN[C@H]1CC[C@@H](c2ccc(Cl)c(Cl)c2)c2ccc(S(N)(=O)=O)cc21` was 13.8 µM (active); that for `CC(Cc1ccc(O)c(O)c1)C(C)Cc1ccc(O)c(O)c1` (stereo not given) was 49 µM (active).

For `COc1cc(/C=C/C(=O)CC(=O)/C=C/c2ccc(O)c(OC)c2)ccc1O`, the Potency is 49.3 µM (active). With `CC(C)c1ccc2sc3ccccc3c(=O)c2c1`, the Potency entry was “inactive”. `CCOC(=O)C1=NN(c2ccc(Cl)cc2Cl)C(C)(C(=O)OCC)C1` (stereo not given): the Potency entry is “inactive”.

Consider `Clc1ccc2c(Cl)ccnc2c1`, for which the Potency entry is “inactive”. `CN1CCN(CCCN2c3ccccc3Sc3ccc(Cl)cc32)CC1`: the Potency is 23.9 µM (active). The same measure, in the same setting: for `C/C(=C\c1ccc(C(=O)O)cc1)c1ccc2c(c1)C(C)(C)CCC2(C)C` the value was “inactive”; for `N#Cc1ccc(C/C(=N/NC(=O)Nc2ccc(OC(F)(F)F)cc2)c2cccc(C(F)(F)F)c2)cc1`, “inactive”. Take `Cn1c(=O)[nH]c2ncn(C)c2c1=O`: the Potency result was “inactive”. With `CC(C)(c1ccc(Oc2ccc(N)cc2)cc1)c1ccc(Oc2ccc(N)cc2)cc1`, the Potency entry was “inactive”. In the case of `c1ccc(-c2ccc(C(c3ccccc3)n3ccnc3)cc2)cc1` (stereo not given), the Potency result was “inactive”. With `CSc1nnc(C(C)(C)C)c(=O)[nH]1`, the Potency entry is “inactive”. On to `O=C1C=CC(=O)N1c1cccc(N2C(=O)C=CC2=O)c1`, for which the Potency was 12.3 µM (active). For `C=CC(C)(C)O`, the Potency result was “inactive”. For `CCCC(C)C=O` (stereo not given), the Potency result was “inactive”. Still for that read-out and setting: for `Cc1ccc(C=O)cc1` the value was “inactive”; for `Clc1cccc(Cl)n1`, “inactive”. Consider `C=C[Si](C)(C)Cl`, for which the cytotoxicity was -14.5% [at 6.97 µM] (inactive). With `S=C1NC=NC2N=CNC12` (stereo not given), the Potency result was “inactive”. `CC(=O)[C@]1(O)Cc2c(O)c3c(c(O)c2[C@@H](O[C@H]2C[C@H](N)[C@H](O)[C@H](C)O2)C1)C(=O)c1ccccc1C3=O`: the Potency is 23.9 µM (active). With `O=C(NCc1ncc(C(F)(F)F)cc1Cl)c1c(Cl)cccc1Cl`, the Potency result is “inactive”. Turning to `C=CC(=O)O[C@H]1C[C@@H]2CC[C@@]1(C)C2(C)C`, the Potency result is “inactive”. Take `CCCCCCCCCCCC(=O)Cl`: the Potency entry is “inactive”.

Consider `Cc1cc(C)c(O)c(C(C)(C)C)c1`, for which the Potency result is “inactive”. With `C/C(=N\[Si](C)(C)C)O[Si](C)(C)C`, the Potency entry is “inactive”. Still for that read-out and setting: for `[Cl][Dy]([Cl])[Cl]` the value was “inactive”; for `CN1CCN(C)CC1`, “inactive”; for `C=C(C)CCO`, “inactive”. As for `Nc1ccc(Cl)c([N+](=O)[O-])c1`, the Potency result was “inactive”. For `C=C1CC[C@H]2O[C@]2(C)CC[C@@H]2[C@@H]1CC2(C)C`, the Potency entry was “inactive”. Take `CC1CCC(C(C)(C)O)CC1` (stereo not given): the Potency result is “inactive”. In the case of `C=CCc1cc(S(=O)(=O)c2ccc(O)c(CC=C)c2)ccc1O`, the Potency entry is “inactive”. On the same count and under the same terms, for `CC(C=O)c1ccccc1` (stereo not given) the value was “inactive”; for `CCN(CC)c1ccc(N=Nc2ccccc2)cc1`, “inactive”; for `CCc1cccc(C)c1N(C(=O)CS(=O)(=O)O)C(C)COC` (stereo not given), “inactive”. In the case of `Oc1ccc(Cl)cc1C1CCCC1`, the Potency was 54.9 µM (active).

For `Cc1ccc2nc(-c3ccc(N)cc3)sc2c1S(=O)(=O)O`, the Potency entry is “inactive”. For `Cc1cccc2c1ccc1ccccc12`, the Potency entry was “inactive”.

For the origin of these results see PubChem BioAssay (Tox21).
